In PubChem BioAssay one finds composite z-score and z-score data, which are given here for 16 compounds.

For experiment [1], the system named is XIP peptide (Xip251-270) binding. Description: XIP fragment 251-270 binding compounds – biochemical, small-molecule microarray, fluorescence 635/667 nm, 0.1 µg/mL protein, primary screen (AID 1182). The settings on record: fluorescent protein binding, 635 nm, higher = more signal, called active from +8 up or from −8 down.
Experiment [2] deals with XIP peptide (Xip251-270). The experiment can be described thus: compounds binding XIP fragment 251-270 – biochemical, small-molecule microarray, fluorescence 635/667 nm, 0.5 µg/mL protein, primary screen (AID 1183). The settings on record: fluorescence 635 nm, higher = more signal.
Experiment [3] in a line: blood-stage malaria parasite viability loss – strain 3D7, DAPI fluorescence, 100 nL, primary screen (AID 1184).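 Note: parasites grown inside human red blood cells in medium with human serum.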 The settings on record: P. falciparum 3D7 growth, 3 d, higher = more signal.
Experiment [4] concerns the target Homeobox protein Hox-A13 (Mus musculus) (UniProt Q62424). Description: disruptors of Hoxa13 oligonucleotide interaction – biochemical, fluorescence polarization, labeled oligonucleotide, primary screen (AID 1185). The settings on record: Hoxa13:DNA binding, 15 min, higher = more signal, called active from +8 up or from −8 down. (In fluorescence polarisation assays a small probe gives low polarisation when free and higher when bound to something large.)

A short description of experiment [5]: blockers of DNA damage checkpoint Chk1 activation – imaging, HeLa, hydroxyurea, phospho-Chk1 antibody, percent positive cells, primary screen (AID 1186). The settings on record: hydroxyurea-induced phospho-Chk1 immunofluorescence imaging, higher = more signal.
Experiment [6] in a line: blockers of DNA damage checkpoint Chk1 activation – imaging, HeLa, hydroxyurea, phospho-Chk1 nuclear intensity, primary screen (AID 1187). The settings on record: hydroxyurea-induced phospho-Chk1 immunofluorescence imaging, higher = more signal.

The source made the active and inactive calls. Unless noted, the rule behind the calls is not given here.

Chain of Homeobox protein Hox-A13 (Mus musculus) (Q62424 whole entry, looked up): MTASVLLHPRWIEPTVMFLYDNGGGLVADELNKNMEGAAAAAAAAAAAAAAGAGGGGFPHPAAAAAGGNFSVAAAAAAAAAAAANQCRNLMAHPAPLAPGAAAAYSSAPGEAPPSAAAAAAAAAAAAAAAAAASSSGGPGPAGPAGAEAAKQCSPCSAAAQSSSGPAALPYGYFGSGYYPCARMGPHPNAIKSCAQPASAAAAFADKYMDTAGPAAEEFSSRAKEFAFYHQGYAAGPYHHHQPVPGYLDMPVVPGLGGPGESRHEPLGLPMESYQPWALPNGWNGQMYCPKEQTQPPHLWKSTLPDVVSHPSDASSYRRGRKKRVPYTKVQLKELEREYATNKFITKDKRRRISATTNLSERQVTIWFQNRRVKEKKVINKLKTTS

For the compound `CO[C@H]1O[C@H](CO)[C@@H](OC(=O)Nc2ccc3c(c2)OCO3)[C@H](OC(=O)c2cc3ccccc3[nH]2)[C@H]1OC(=O)c1cc2ccccc2[nH]1`, the composite z-score in experiment [1] is 0.472 (inactive); in experiment [2], 0.374. Moreover, the z-score in experiment [3] was -0.603; in experiment [4] it was -4.88 (inactive); in experiment [5] it was -0.308 (inactive); in experiment [6], -0.227 (inactive).
As for `CN(C)CCCNC(=O)[C@@]1(C)c2ccccc2C(=O)N(Cc2ccccc2)[C@H]1c1ccc(CO)cc1`, the figures for the composite z-score in experiment [1] and in experiment [2] were -0.328 (inactive) and -0.711, respectively. Besides, the z-score in experiment [3] is -0.649; in experiment [4], -2.18 (inactive); in experiment [5], 0.559 (inactive); in experiment [6], 0.749 (inactive).
Turning to `COC(=O)[C@@]1(Cc2ccc(F)cc2)[C@H]2c3cc(C(=O)N4CCCC4)n(CCN4CNCC4=O)c3C[C@H]2CN1C(=O)c1ccccc1`, the composite z-score in experiment [1] was 0.207 (inactive); in experiment [2] it was 0.632. In addition, the z-score in experiment [3] was -1.65; in experiment [4], -5.84 (inactive); in experiment [5], 0.191 (inactive); in experiment [6], 0.44 (inactive).
In the case of `[N-]=[N+]=NCc1ccccc1[C@H]1OC(c2ccc(OCCCO)cc2)=N[C@@]1(CCS(=O)(=O)c1ccccc1)C(=O)N1CCCCC1`, the composite z-score in experiment [1] was 0.447 (inactive); in experiment [2] it was 0.757. Moreover, the z-score in experiment [3] was -2.46; in experiment [4], -3.76 (inactive); in experiment [5] it was -0.0013 (inactive); in experiment [6], -0.0087 (inactive).
`O=C1O[C@H](c2ccccc2)[C@H](c2ccccc2)N2[C@H]1[C@@H](C(=O)NC[C@H](O)c1ccccc1)[C@]1(C(=O)Nc3ccc(C#CCCO)cc31)[C@H]2c1ccc(OCCO)cc1`: the composite z-score in experiment [1] is 1.14 (inactive); in experiment [2], 0.829. The z-score is -0.685 in experiment [3], -3.46 (inactive) in experiment [4], -0.434 (inactive) in experiment [5] and -0.821 (inactive) in experiment [6].
As to `CCCNC(=O)[C@@]1(c2ccc([N+](=O)[O-])cc2)CC(=O)N(C2CCCCC2)[C@@H]1c1ccc(CO)cc1`, the composite z-score in experiment [1] is 2.45 (inactive); in experiment [2], 0.73. In addition, the z-score in experiment [3] was -0.47; in experiment [4], -3.27 (inactive); in experiment [5], 0.0926 (inactive); in experiment [6] it was 0.213 (inactive).
As for `COc1ccc(NC(=O)O[C@H]2[C@H](OC(=O)Nc3ccccc3)[C@H](OC(=O)Nc3ccccc3)[C@@H](OC)O[C@@H]2CO)cc1`, the composite z-score is 0.635 (inactive) in experiment [1] and 0.934 in experiment [2]. Besides, the z-score in experiment [3] is -2.37; in experiment [4], -6.24 (inactive); in experiment [5] it was 0.131 (inactive); in experiment [6], 0.288 (inactive).
Take `C=CCN1C(=O)[C@@]2(O[C@@H](CCn3cc([C@H](O)c4ccccc4)nn3)[C@H]([Si](C)(C)c3ccc(OC)cc3)[C@H]2C)c2cc(N3CCC3=O)ccc21`: the figures for the composite z-score in experiment [1] and in experiment [2] were -0.0195 (inactive) and -0.114, respectively. Moreover, the z-score in experiment [3] is -2.1; in experiment [4], -5.38 (inactive); in experiment [5], -0.108 (inactive); in experiment [6], 0.582 (inactive).
`CC(C)(C)OC(=O)CC[C@]1(C(=O)NCc2ccccc2)N=C(c2ccc(OCCCO)cc2)O[C@H]1c1ccccc1CN=[N+]=[N-]`: the composite z-score in experiment [1] was 0.333 (inactive); in experiment [2], 0.688. Further, the z-score was -2.39 in experiment [3], -1.28 (inactive) in experiment [4], -0.654 (inactive) in experiment [5] and -0.865 (inactive) in experiment [6].
Take `O=C1c2ccccc2[C@](Cc2ccccc2I)(C(=O)NCC(F)(F)F)[C@H](c2ccc(CO)cc2)N1C1CCCCC1`: the results for the composite z-score in experiment [1] and in experiment [2] were 0.759 (inactive) and 0.841, respectively. The z-score in experiment [3] was -1.14; in experiment [4] it was -3.97 (inactive); in experiment [5], -0.68 (inactive); in experiment [6] it was -0.11 (inactive).
For `COC(=O)[C@@]1(Cc2ccc(OC)cc2)[C@H]2c3cc(C(=O)N4CCCC4)n(Cc4cccc5ccccc45)c3C[C@H]2CN1C(=O)c1ccccc1`, the composite z-score in experiment [1] is 0.0014 (inactive); in experiment [2], 0.658. Besides, the z-score was -1.58 in experiment [3], -1.44 (inactive) in experiment [4], -0.491 (inactive) in experiment [5] and -0.684 (inactive) in experiment [6].
For the compound `Cc1cc(C)c(C(O)C2C=CC3C(=O)NC(=O)C3N2Nc2ccc(Cl)cc2Cl)c(C)c1` (stereo unspecified), the composite z-score was 0.696 (inactive) in experiment [1] and 0.179 in experiment [2]. The z-score was 0.17 in experiment [3], -3.47 (inactive) in experiment [4], 0.73 (inactive) in experiment [5] and 0.314 (inactive) in experiment [6].
On to `CCCC[C@@H]1C[C@H]1[C@@H](NC(=O)c1ccccc1)c1ccc(C(F)(F)F)cc1`, for which the composite z-score in experiment [1] was 2.28 (inactive); in experiment [2], -1.51. The z-score is 0.011 in experiment [3], 0.0892 (inactive) in experiment [4], -0.27 (inactive) in experiment [5] and -0.226 (inactive) in experiment [6].
Consider `COCCOC(=O)N1C(=O)[C@@]2(c3cc(C#CCC(C(=O)OC)C(=O)OC)ccc31)[C@H](C(=O)N1CCc3cc(OC)c(OC)cc3C1)[C@H]1C(=O)O[C@H](c3ccccc3)[C@H](c3ccccc3)N1[C@@H]2c1ccc(OCCO)cc1`, for which the composite z-score in experiment [1] was 0.655 (inactive); in experiment [2] it was 0.749. The z-score in experiment [3] was -2.1; in experiment [4] it was 3.49 (inactive); in experiment [5] it was -0.0997 (inactive); in experiment [6] it was 0.159 (inactive).
For the compound `O=C(CS)NCCCCCCNC(=O)[C@H]1C[C@H]2C(=O)N[C@@H](Cc3ccccc3)C(=O)N2[C@H]1c1ccc(O)cc1`, the composite z-score in experiment [1] was 0.398 (inactive); in experiment [2], 0.849. Besides, the z-score in experiment [3] is -0.0607; in experiment [4], -1.23 (inactive); in experiment [5], -0.836 (inactive); in experiment [6] it was -0.555 (inactive).
In the case of `CCCC[C@@H]1C[C@H]1[C@@H](NC(=O)Cc1ccccc1)c1ccc(-c2ccccc2)cc1`, the values for the composite z-score in experiment [1] and in experiment [2] were 0.33 (inactive) and -0.135, respectively. The z-score in experiment [3] was -0.456; in experiment [4], -0.559 (inactive); in experiment [5], -0.584 (inactive); in experiment [6] it was -0.541 (inactive).
